Experimental data: the supplement of paper PMC11865577
Counter-ions that a name gives are not always drawn.

Experiments:
Assay in all cases: normalised indicator fluorescence (fraction of RNA + indicator signal without compound); higher = less displacement of indicator (weaker competition)
Details in all cases: compound concentration: 5 uM, 30 min
hsa-mir-191 loop = test system: hsa-mir-191 loop
Summary of the method: (§1)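 Values are ratios: indicator fluorescence, less a buffer-plus-indicator blank, over the RNA-plus-indicator signal with no compound, as the mean of two independent experiments. This displacement screen used TO-PRO-1 or TO-PRO-3 with RNA in 96-well plates, in 20 mM phosphate pH 7.0, 20 mM NaCl, 80 mM KCl. Compounds went in at about 5 uM final, and readings were taken after 30 min on an Infinite 200 PRO at 485 or 620 nm excitation.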

hsa-mir-21 loop = test system: hsa-mir-21 loop
Summary of the method: as §1

hsa-mir-221 loop = test system: hsa-mir-221 loop
Summary of the method: as §1

hsa-mir-374a loop = test system: hsa-mir-374a loop
Summary of the method: as §1

hsa-mir-6850 loop = test system: hsa-mir-6850 loop
Summary of the method: as §1

[1] = indicator: TO-PRO-1 0.1 uM, RNA concentration: 0.1 uM
[2] = indicator: TO-PRO-3 0.5 uM, RNA concentration: 0.5 uM

Row | SMILES | normalised indicator fluorescence (hsa-mir-191 loop; [1]) | normalised indicator fluorescence (hsa-mir-191 loop; [2]) | normalised indicator fluorescence (hsa-mir-21 loop; [1]) | normalised indicator fluorescence (hsa-mir-21 loop; [2]) | normalised indicator fluorescence (hsa-mir-221 loop; [1]) | normalised indicator fluorescence (hsa-mir-221 loop; [2]) | normalised indicator fluorescence (hsa-mir-374a loop; [1]) | normalised indicator fluorescence (hsa-mir-374a loop; [2]) | normalised indicator fluorescence (hsa-mir-6850 loop; [1]) | normalised indicator fluorescence (hsa-mir-6850 loop; [2])
1 | CO[C@H]1/C=C/O[C@@]2(C)Oc3c(C)c(O)c4c(c3C2=O)C2=NC3(CCN(CC(C)C)CC3)NC2=C(NC(=O)/C(C)=C\C=C\[C@H](C)[C@H](O)[C@@H](C)[C@@H](O)[C@@H](C)[C@H](OC(C)=O)[C@@H]1C)C4=O [Rifabutin] | 1.04 | 1.01 | 1.03 | 0.969 | 0.997 | 1.01 | 1.34 | 1.04 | 0.991 | 1.07
2 | COc1ccc(O)cc1 [4-Methoxyphenol] | 0.962 | 1.17 | 0.99 | 1.05 | 1.08 | 1.04 | 1.19 | 1.14 | 0.977 | 1.11
3 | Oc1cc(O)c2c(c1)O[C@H](c1ccc(O)c(O)c1)[C@@H](O)C2 [(+)-Catechin Hydrate] | 0.971 | 1.07 | 0.941 | 1.02 | 1.02 | 1.13 | 1.15 | 1.22 | 0.975 | 1.09
4 | COc1ccc(-c2coc3cc(O)ccc3c2=O)cc1O [Calycosin] | 1.08 | 1.02 | 1 | 1.06 | 1.03 | 1.08 | 1.01 | 1.25 | 1.01 | 1.07
5 | CCc1oc2ccccc2c1C(=O)c1cc(Br)c(O)c(Br)c1 [Benzbromarone] | 0.976 | 1.01 | 0.927 | 1.05 | 1 | 1.09 | 1.16 | 1.34 | 0.95 | 1.04
6 | CNc1ccc([N+](=O)[O-])c(Nc2ccc3[nH]ncc3c2)n1 | 0.903 | 0.996 | 0.899 | 1.02 | 0.959 | 1.15 | 1.1 | 1.35 | 0.93 | 0.929
7 | C[C@@H]1O[C@@H](O[C@H]2[C@H](Oc3cc(O)c4c(c3)O[C@H](c3ccc(O)cc3)CC4=O)O[C@H](CO)[C@@H](O)[C@@H]2O)[C@H](O)[C@H](O)[C@H]1O [Naringin] | 0.96 | 1.09 | 0.933 | 1.08 | 1.06 | 1.04 | 1.14 | 1.21 | 0.897 | 1.09
8 | COc1ccc(-c2nc(-c3cc(C(F)(F)F)cc(C(F)(F)F)c3)n(Cc3ccc(C(N)=O)cc3)c2-c2ccc(OC)cc2)cc1 [Apoptozole] | 0.992 | 1.01 | 1.01 | 1.03 | 1.05 | 1.21 | 1.06 | 1.36 | 0.966 | 0.976
9 | CC(C)=CCC[C@](C)(O[C@@H]1O[C@H](CO)[C@@H](O)[C@H](O)[C@H]1O)[C@H]1CC[C@]2(C)[C@@H]1[C@H](O)C[C@@H]1[C@@]3(C)CC[C@H](O)C(C)(C)[C@@H]3[C@@H](O[C@@H]3O[C@H](CO)[C@@H](O)[C@H](O)[C@H]3O[C@@H]3OC[C@@H](O)[C@H](O)[C@H]3O)C[C@]12C [Notoginsenoside R1] | 1.04 | 1.01 | 1 | 0.991 | 1.15 | 0.995 | 1.21 | 1.09 | 0.982 | 1.01
10 | O=c1ccc2ccc(O)cc2o1 [7-Hydroxycoumarin] | 1.06 | 1.06 | 1.05 | 0.997 | 1.11 | 1.01 | 1.07 | 1.15 | 0.986 | 1.05
11 | O=C(O)CCc1ccc(O)cc1O [Hydroumbellic acid] | 1.11 | 1.05 | 0.973 | 1.06 | 0.989 | 1.16 | 1.1 | 1.13 | 1.1 | 1.04
12 | COC(=O)C1=CC[C@@]23CC[C@@H]([C@@](C)(/C=C/C=C(\C)C(=O)O)OC2=O)[C@@]3(OC(C)=O)CC1 [Pseudolaric Acid B] | 1.02 | 0.949 | 1.02 | 0.979 | 0.969 | 0.93 | 0.998 | 1.19 | 1.03 | 1.03
13 | CCc1cc(C(N)=S)ccn1 [Ethinamide] | 1.07 | 1.01 | 1.1 | 1.04 | 1.04 | 1.07 | 1.18 | 1.2 | 1.04 | 1.05
14 | O=C(/C=C/C=C/c1ccc2c(c1)OCO2)N1CCCCC1 [Piperine] | 1.02 | 1.01 | 0.903 | 1.05 | 0.997 | 0.908 | 1.16 | 1.16 | 1.13 | 1.04
15 | C[C@H]1Oc2cc(cnc2N)-c2c(nn(C)c2C#N)CN(C)C(=O)c2ccc(F)cc21 [Lorlatinib] | 0.997 | 1.03 | 1.05 | 1.03 | 0.999 | 1.02 | 1.08 | 1.26 | 1.14 | 1.05
16 | Oc1cc(O)c2c(c1)O[C@H](c1ccc(O)c(O)c1)[C@@H](O)C2 [Cianidanol] | 1.01 | 1.07 | 0.93 | 1.06 | 1.16 | 1.07 | 1.26 | 1.17 | 1 | 1.07

Row | SMILES | normalised indicator fluorescence (hsa-mir-191 loop; [1]) | normalised indicator fluorescence (hsa-mir-191 loop; [2]) | normalised indicator fluorescence (hsa-mir-21 loop; [1]) | normalised indicator fluorescence (hsa-mir-21 loop; [2]) | normalised indicator fluorescence (hsa-mir-221 loop; [1]) | normalised indicator fluorescence (hsa-mir-221 loop; [2]) | normalised indicator fluorescence (hsa-mir-374a loop; [1]) | normalised indicator fluorescence (hsa-mir-374a loop; [2]) | normalised indicator fluorescence (hsa-mir-6850 loop; [1]) | normalised indicator fluorescence (hsa-mir-6850 loop; [2])
17 | CNC(=O)c1ccc(C)c(-n2c(C)cc(OCc3ccc(F)cc3F)c(Br)c2=O)c1 | 1.02 | 1.03 | 1.03 | 1.02 | 1.19 | 1.05 | 1 | 1.08 | 0.914 | 1.04
18 | Cc1c(C)c2c(c(C)c1O)CCC(C)(C(=O)O)O2 (stereo not given) [Trolox] | 1.03 | 1.05 | 1.02 | 0.957 | 1.05 | 1.12 | 1.11 | 1.22 | 1.02 | 1.07
19 | CCNC(=O)c1noc(-c2cc(C(C)C)c(O)cc2O)c1-c1ccc(CN2CCOCC2)cc1 [Luminespib] | 1.08 | 1.05 | 1.03 | 1.02 | 1.06 | 1.05 | 1.04 | 1.15 | 1.01 | 1.06
20 | NNC(=O)c1ccncc1 [Isoniazid] | 1.01 | 1.06 | 0.967 | 1.07 | 0.976 | 1.01 | 1.01 | 1.07 | 0.921 | 1.09
21 | Cc1cc(C(C)(C)C)c(O)c(C(C)(C)C)c1 | 1.01 | 1.04 | 1.04 | 1 | 1.05 | 1.12 | 1.11 | 1.19 | 0.924 | 1.06
22 | C[S+]([O-])c1ccc(-c2nc(-c3ccc(F)cc3)c(-c3ccncc3)[nH]2)cc1 (stereo not given) | 0.969 | 1.02 | 1.05 | 1.02 | 1.01 | 1.05 | 1.07 | 1.04 | 1.08 | 1.04
23 | O=[N+]([O-])c1ccc(-c2nc(-c3ccc(F)cc3)c(-c3ccncc3)[nH]2)cc1 | 1.06 | 1.03 | 0.973 | 1.03 | 1.16 | 1.03 | 1.59 | 1.15 | 0.975 | 1.03
24 | COc1c(C)cnc(Cn2cnc3c(Cl)nc(N)nc32)c1C | 1.04 | 1.04 | 0.99 | 1.04 | 1.01 | 1.06 | 1.19 | 1.09 | 1.02 | 1.05
25 | C[C@H]1[C@H](C)CC[C@]2(C(=O)O[C@@H]3O[C@H](CO[C@@H]4O[C@H](CO)[C@@H](O[C@@H]5O[C@H](C)[C@H](O)[C@@H](O)[C@H]5O)[C@H](O)[C@H]4O)[C@@H](O)[C@H](O)[C@H]3O)CC[C@]3(C)C(=CC[C@@H]4[C@@]5(C)C[C@@H](O)[C@H](O)[C@@](C)(CO)[C@@H]5CC[C@]43C)[C@H]12 [Asiaticoside] | 1.02 | 1.03 | 0.968 | 0.996 | 0.992 | 1.03 | 1.09 | 1.16 | 1.03 | 1.11
26 | O=C1C[C@@H](c2ccc(O)cc2)Oc2cc(O)cc(O)c21 [Naringenin] | 0.927 | 1.03 | 0.942 | 1.05 | 1.07 | 0.975 | 1.17 | 1.18 | 0.978 | 1.02
27 | CN(NC(=O)CC(=O)NN(C)C(=S)c1ccccc1)C(=S)c1ccccc1 [Elesclomol] | 1.05 | 1.03 | 1.06 | 1.03 | 1.04 | 0.964 | 1.09 | 1.18 | 1.02 | 1.02
28 | O=C1O[C@H]([C@@H](O)CO)C(O)=C1O [L(+)-Ascorbic acid] | 1.01 | 1 | 0.953 | 1 | 1.05 | 1.11 | 1.05 | 1.12 | 1.09 | 1.06
29 | N=C(NCCCCCCNC(=N)NC(=N)Nc1ccc(Cl)cc1)NC(=N)Nc1ccc(Cl)cc1 [Chlorhexidine hydrochloride] | 1.01 | 0.962 | 0.896 | 1 | 1.01 | 0.981 | 1.06 | 1.05 | 0.906 | 1.04
30 | Cc1cc(NC(=O)c2cccc(NC(=O)/C=C/CN(C)C)c2)ccc1Nc1nccc(-c2cccnc2)n1 | 1.03 | 1.05 | 0.972 | 1.01 | 1.04 | 1.02 | 1.08 | 1.05 | 1.06 | 0.942
31 | CC1(C)OC(=O)C=C[C@]2(C)[C@H]3CC[C@@]4(C)[C@H](c5ccoc5)OC(=O)[C@H]5O[C@]54[C@]3(C)C(=O)C[C@@H]12 [Obacunone] | 1.07 | 1.03 | 1.06 | 1.08 | 1.12 | 1.07 | 1.11 | 1.09 | 0.979 | 1.05
32 | C[C@@H]1O[C@@H](O[C@@H]2[C@@H](O)[C@H](OCCc3ccc(O)c(O)c3)O[C@H](CO)[C@H]2OC(=O)/C=C/c2ccc(O)c(O)c2)[C@H](O)[C@H](O)[C@H]1O [Verbascoside] | 1.1 | 1.02 | 1.13 | 1.01 | 1.07 | 0.949 | 1.46 | 1.14 | 1.02 | 1.02
